# In PubChem BioAssay AID1159580 (chemical genetic matrix, 2015):
# The campaign covered roughly 5,500 compounds. About 2,000 (36%) were called active. About 18% were inconclusive and are not listed. The list shows a part of the results. Unmarked numbers belong to inactive results. No stated cut-off is given here; in the data, active means normalized growth mostly below about 0.91 (no sharp cut-off); inconclusive means no clear call, values can overlap the other calls; inactive means mostly above about 0.92.
# Assay: chemical genetic growth profiling, strain panel (AID 1159580);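 further: tested at 20 µM; growth read once vehicle control cultures reached saturation at 30 °C; 1 = growth at the plate median or of vehicle wells; lower values mean less growth of the strain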
# Conditions: S. cerevisiae deletion strains, growth OD
# [1] = locus YHR030C, strain SLT2, active compounds read low
# [2] = locus YHR079C, strain IRE1, active compounds read low
# [3] = locus YJL095W, strain BCK1, active compounds read low
# [4] = locus YJR066W, strain TOR1, active compounds read low
# [5] = locus YLR113W, strain HOG1, active compounds read low
# [6] = locus YNL183C, strain NPR1, active compounds read low
# [7] = locus YOR231W, strain MKK1, active compounds read low
# [8] = locus YPL256C, strain CLN2, active compounds read low
structure (smiles),measurement,setting,value
COc1ccc(-c2cc(=O)c3c(OC)c(OC)c(OC)cc3o2)cc1OC,normalized growth,[1],1.03
same,normalized growth,[2],1.02
same,normalized growth,[3],0.974
same,normalized growth,[4],0.99
same,normalized growth,[5],0.968
same,normalized growth,[6],0.936
same,normalized growth,[7],1.02
same,normalized growth,[8],1
COc1ccc(-c2cc(=O)c3c(O)c(OC)c(OC)c(OC)c3o2)cc1OC,normalized growth,"locus YAL021C, strain ccr4, active compounds read low",0.997
same,normalized growth,"locus YAL026C, strain drs2, active compounds read low",0.974
same,normalized growth,"locus YAL030W, strain snc1, active compounds read low",0.995
same,normalized growth,"locus YBL061C, strain skt5, active compounds read low",0.991
same,normalized growth,"locus YBR009C, strain hhf1, active compounds read low",0.965
same,normalized growth,"locus YBR023C, strain chs3, active compounds read low",1
same,normalized growth,"locus YBR171W, strain sec66, active compounds read low",0.994
same,normalized growth,"locus YBR231C, strain swc5, active compounds read low",0.976
same,normalized growth,"locus YBR279W, strain paf1, active compounds read low",0.995
same,normalized growth,"locus YCL011C, strain gbp2, active compounds read low",0.989
same,normalized growth,"locus YCL016C, strain dcc1, active compounds read low",0.996
same,normalized growth,"locus YCL069W, strain vba3, active compounds read low",1.01
same,normalized growth,"locus YCR088W, strain abp1, active compounds read low",0.997
same,normalized growth,"locus YDL005C, strain med2, active compounds read low",0.998
same,normalized growth,"locus YDL040C, strain nat1, active compounds read low",1.02
same,normalized growth,"locus YDR001C, strain nth1, active compounds read low",1
same,normalized growth,"locus YDR069C, strain doa4, active compounds read low",0.972
same,normalized growth,"locus YDR137W, strain rgp1, active compounds read low",1.2 [resistant] (active)
same,normalized growth,"locus YDR159W, strain sac3, active compounds read low",0.967
same,normalized growth,"locus YDR195W, strain ref2",1.03
same,normalized growth,"locus YDR297W, strain sur2, active compounds read low",0.988
same,normalized growth,"locus YDR334W, strain swr1, active compounds read low",1
same,normalized growth,"locus YDR335W, strain msn5, active compounds read low",1
same,normalized growth,"locus YDR392W, strain spt3, active compounds read low",0.867
same,normalized growth,"locus YEL003W, strain gim4, active compounds read low",0.994
same,normalized growth,"locus YEL037C, strain rad23, active compounds read low",0.997
same,normalized growth,"locus YEL061C, strain CIN8 (second series), active compounds read low",1.02
same,normalized growth,"locus YER015W, strain faa2, active compounds read low",0.989
same,normalized growth,"locus YER016W, strain bim1, active compounds read low",1.04
same,normalized growth,"locus YER111C, strain swi4, active compounds read low",0.987
same,normalized growth,"locus YER155C, strain BEM2 (second series), active compounds read low",0.939
same,normalized growth,"locus YFR010W, strain ubp6, active compounds read low",0.997
same,normalized growth,"locus YGL167C, strain pmr1, active compounds read low",0.992
same,normalized growth,"locus YGL173C, strain kem1, active compounds read low",0.991
same,normalized growth,"locus YGL227W, strain vid30, active compounds read low",0.99
same,normalized growth,"locus YGL240W, strain doc1, active compounds read low",0.983
same,normalized growth,"locus YGL253W, strain hxk2, active compounds read low",0.951
same,normalized growth,"locus YHR013C, strain ard1, active compounds read low",1.01
same,normalized growth,"locus YHR027C, strain rpn1, active compounds read low",1
same,normalized growth,[1],0.961
same,normalized growth,[2],0.949
same,normalized growth,"locus YHR142W, strain chs7, active compounds read low",0.953
same,normalized growth,"locus YJL092W, strain hpr5, active compounds read low",1
same,normalized growth,"locus YJL095W, strain BCK1 (second series), active compounds read low",0.992
same,normalized growth,[3],1.01
same,normalized growth,"locus YJL115W, strain asf1, active compounds read low",0.996
same,normalized growth,"locus YJL129C, strain trk1, active compounds read low",0.949
same,normalized growth,"locus YJL154C, strain vps35, active compounds read low",0.998
same,normalized growth,"locus YJL164C, strain tpk1, active compounds read low",0.995
same,normalized growth,"locus YJL166W, strain qcr8, active compounds read low",0.974
same,normalized growth,"locus YJL187C, strain SWE1, active compounds read low",0.989
same,normalized growth,[4],0.914
same,normalized growth,"locus YKL160W, strain elf1, active compounds read low",0.994
same,normalized growth,"locus YKR026C, strain gcn3, active compounds read low",0.995
same,normalized growth,"locus YKR091W, strain srl3, active compounds read low",1.03
same,normalized growth,"locus YLL001W, strain dnm1, active compounds read low",0.984
same,normalized growth,"locus YLL026W, active compounds read low",0.998
same,normalized growth,"locus YLL041C, strain sdh2, active compounds read low",1
same,normalized growth,"locus YLR027C, strain aat2, active compounds read low",0.997
same,normalized growth,[5],1
same,normalized growth,"locus YLR221C, strain rsa3, active compounds read low",0.943
same,normalized growth,"locus YLR258W, strain gsy2, active compounds read low",1
same,normalized growth,"locus YLR262C, strain YPT6 (second series), active compounds read low",0.985
same,normalized growth,"locus YLR320W, strain mms22, active compounds read low",0.975
same,normalized growth,"locus YLR342W, strain FKS1, active compounds read low",1
same,normalized growth,"locus YLR357W, strain rsc2, active compounds read low",0.972
same,normalized growth,"locus YLR370C, strain arc18, active compounds read low",0.986
same,normalized growth,"locus YLR384C, strain iki3, active compounds read low",0.974
same,normalized growth,"locus YML120C, strain ndi1, active compounds read low",0.989
same,normalized growth,"locus YMR058W, strain fet3, active compounds read low",0.815 (active)
same,normalized growth,"locus YMR125W, strain sto1, active compounds read low",1.01
same,normalized growth,"locus YMR129W, active compounds read low",1.01
same,normalized growth,"locus YMR205C, strain PFK2, active compounds read low",1
same,normalized growth,"locus YMR231W, strain pep5, active compounds read low",1
same,normalized growth,"locus YNL071W, strain lat1, active compounds read low",0.994
same,normalized growth,[6],0.944
same,normalized growth,"locus YNL209W, strain ssb2, active compounds read low",0.998
same,normalized growth,"locus YNL248C, strain rpa49, active compounds read low",0.971
same,normalized growth,"locus YNL322C, strain KRE1 (second series), active compounds read low",1
same,normalized growth,"locus YNR049C, strain mso1, active compounds read low",1.01
same,normalized growth,"locus YOR001W, strain rrp6, active compounds read low",0.94
same,normalized growth,"locus YOR070C, strain gyp1, active compounds read low",0.978
same,normalized growth,"locus YOR080W, strain dia2, active compounds read low",0.999
same,normalized growth,"locus YOR083W, strain WHI5, active compounds read low",0.991
same,normalized growth,"locus YOR106W, strain vam3, active compounds read low",0.954
same,normalized growth,[7],0.95
same,normalized growth,"locus YOR265W, strain rbl2, active compounds read low",0.993
same,normalized growth,"locus YOR270C, strain vph1, active compounds read low",0.962
same,normalized growth,"locus YOR290C, strain snf2, active compounds read low",0.994
same,normalized growth,"locus YPL051W, strain arl3, active compounds read low",0.947
same,normalized growth,"locus YPL078C, strain atp4, active compounds read low",0.979
same,normalized growth,"locus YPL106C, strain sse1, active compounds read low",0.953
same,normalized growth,"locus YPL240C, strain hsp82, active compounds read low",1.03
same,normalized growth,[8],0.971
